Compound activity (PubChem)
A selection: hits, their analogues and other compounds. The true share with any hit is near 13%.
CHX counter: Cycloheximide Counterscreen for Small Molecule Inhibitors of Shiga Toxin. cell reporter, cycloheximide protein synthesis inhibition counterscreen. max response, %. hit rate 12% among 300,000. AID 2314, 2010; in the data active = max response mostly above about 13%, no sharp cut-off; inactive = mostly below about 14%; note: read at 38.3 µM for the half of the compounds with a filed dose; 0% is about no effect
HCV inhibitor: qHTS Assay for Inhibitors of Hepatitis C Virus (HCV). Huh7.5.1 HCVcc-Cre infection, luciferase reporter, 44 h. Potency, µM (doses to about 41.8 µM), inactives show top-dose activity change, negative = inhibition, hits mostly inhibitors. hit rate 3.4% among 340,000. AID 651820, 2012; active = well fitted inhibition curve with a large enough effect; inconclusive = small, poorly fitted or top-dose-only effect, or another doubt; inactive = no such curve, though single readings can be large or run the other way; note: potency is the fitted concentration of half-maximal effect; % is set by controls: 0 for no effect and ±100 for the full control effect
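Antiviral activity was scored by luciferase reporter output from cells infected with HCVcc-Cre (~0.5 moi) in presence of compound, 44 h infection period, cells seeded 1,000/well 4 h prior.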
Marburg entry inh: qHTS for inhibitors of binding or entry into cells for Marburg Virus | Marburg virus pseudotyped entry inhibition, cell reporter | Potency, µM (doses to about 37.8 µM), inactives show at the highest dose activity change, negative = inhibition, hits mostly inhibitors | hit rate 1.8% among 300,000 | AID 540276, 2011; calls by dose curve; tested in HEK293 cells; note: potency is the fitted concentration of half-maximal effect; % is set by controls: 0 for no effect and ±100 for the full control effect
Shiga inhibitor: A qHTS for Small Molecule Inhibitors of Shiga Toxin; Vero cells, Shiga toxin protein synthesis inhibition reporter; inhibition, % at 38.7 µM; hit rate 9.2% among 290,000; AID 2315, 2010; in the data active = inhibition mostly above about 28%, no sharp cut-off; inactive = mostly below about 43%; note: 0% is about no effect
LASV entry inh: qHTS for Inhibitors of binding or entry into cells for Lassa Virus; AID 540256, 2011; Potency, µM (highest dose often 37.9 µM), for the others: at the highest dose activity change, negative = inhibition, hits mostly inhibitors; Lassa virus pseudotype entry inhibition, cell reporter; hit rate 1.2% among 300,000; calls by dose curve; tested in HEK293 cells; note: potency is the fitted concentration of half-maximal effect; % is set by controls: 0 for no effect and ±100 for the full control effect; nearly all actives have a fitted effect of over 50% in size
FMDV inh: High Throughput Screening for Foot and Mouth Disease Virus Antivirals; AID 1159524, 2015; FMDV antiviral cell-based qHTS; Potency, µM (doses to about 57.9 µM), without a hit: top-dose activity change, negative = inhibition, most hits filed as inhibitors; hit rate 1.2% among 410,000; calls by dose curve; tested in HEK293T cells; note: read-out not given here; potency is the fitted concentration of half-maximal effect; % is set by controls: 0 for no effect and ±100 for the full control effect; nearly all actives have a fitted effect of over 45% in size
Starred values were filed as active, the others as inactive; ? = inconclusive; . = no result shown; [ ] = remark or other dose.

SMILES | CHX counter | HCV inhibitor | Marburg entry inh | Shiga inhibitor | LASV entry inh | FMDV inh
O=C(CNC(=O)c1ccccc1)NCC(O)c1ccc([N+](=O)[O-])cc1 (stereo unspecified) | -10 | -7% | 5% | -7 | -12% | 18%
N/C(CN1CCCC1=O)=N\O | -6 | 12% | 28% | -18 | -7% | 3%
Cc1cc(C)nc(NS(=O)(=O)c2ccc(NC(=O)Nc3ccccc3F)cc2)n1 | 0 | -3% | . | 0 | . | 102%
Cc1ccccc1Nc1nc(-c2sc(NC(=O)c3cccc(Cl)c3)nc2C)cs1 | 19* | . | -7% | 44 | . | .
O=C(NCCCOC(=O)c1ccccc1)c1ccccc1 | . | -6% | -3%[46.1 µM] | . | 7%[46.1 µM] | 3%
COCCn1nnnc1SCC(=O)c1ccccc1 | 14* | -6% | 13% | 34 | 25% | 42%
Cc1ccc(NC(=O)CN(C)CC(=O)Nc2cccc(F)c2)cc1S(=O)(=O)N1CCCCCC1 | 6 | ? | ? | 14 | ? | 25µM*
CCc1cccc2c(C(=O)COC(=O)[C@@H]3CC(O)CN3S(=O)(=O)c3ccccc3[N+](=O)[O-])c[nH]c12 (stereo partly specified) | . | ? | -1%[46.1 µM] | . | -4%[46.1 µM] | 1%
COc1ccc(NC(=O)CCSc2ccc(C)cc2)cc1S(=O)(=O)Nc1ccccc1Cl | -1 | ? | ? | -3 | 13µM* | -7%
N#Cc1ccccc1NC(=O)C(=O)NCC(c1ccc2c(c1)OCO2)N1CCN(c2ccccc2)CC1 (stereo unspecified) | . | . | . | . | ? | -11%
O=C1N(c2ccccc2)CCN1c1ccccc1 | 38* | 5% | . | . | . | 0%
CC1(C(=O)Nc2cccc3ccccc23)CC1(Br)Br (stereo unspecified) | 6 | -1% | . | 2 | . | -15%
Cc1ccc(S(=O)(=O)N/N=C/c2ccccc2O)cc1[N+](=O)[O-] | 39* | 4% | -11% | 69* | ? | 121%
Cc1ccnc(NCc2ccc(Cl)cc2)c1 | 25* | -17% | ? | 49* | ? | 15%
NC(=O)c1ccccc1OCC(=O)Nc1ccc2c(c1)CCC2 | . | -5% | . | . | . | 35%
O=C(NCC1CCCO1)c1cccc(Oc2ccc([N+](=O)[O-])cc2)c1 (stereo unspecified) | 24* | ? | -15% | 50* | -25% | ?
COc1ccc(OC)c(-c2cc(C(=O)NCc3cccs3)no2)c1 | 0 | ? | 1% | 24 | 19%[14.3 µM] | -11%
COc1ccc(NC(=O)N2CCN(c3cccc(C(F)(F)F)c3)CC2)cc1 | -3 | ? | ? | -7 | -6% | ?
Cc1cccc(NC(=O)C(C)Sc2nnc(-c3cccnc3)o2)c1 (stereo unspecified) | . | -15% | . | . | . | -3%
N/C(=N\NC(=O)c1ccc(F)cc1)c1cc2ccccc2oc1=O | 10 | 8% | . | 27 | . | 10%
c1ccc(N2CCN(c3nc4cc5c(cc4s3)OCCO5)CC2)cc1 | 84* | ? | 23% | 95* | -1% | 7%
COc1ccc(CNC(=O)C2CCN(C(=O)c3cccc(Cl)c3)CC2)cc1 | 1 | 3% | -1% | -5 | -22% | -20%
O=C(COc1ccc2cc(Br)ccc2c1Br)N1CCOCC1 | 29* | -9% | ? | 30* | ? | 18%
COc1ccc2nc(NC(=O)C3CCN(S(=O)(=O)c4cccc5nsnc45)CC3)sc2c1 | -2 | ? | ? | -3 | 4.6µM* | 7.9µM*
NC(=S)N/N=C/c1ccc(-c2ccccc2)o1 | 24* | -20% | . | 36* | . | 0%
SMILES | CHX counter | HCV inhibitor | Marburg entry inh | Shiga inhibitor | LASV entry inh | FMDV inh
CC(C)Cc1ccc(/C=C/C(=O)NC2CC2)cc1 | 71* | 15% | 18% | 112* | -20% | 47%
CCOC(=O)c1cnn(-c2cc(C)nc3c(-c4ccccc4)cnn23)c1N | 16 | -7% | ? | 19 | 10% | 5%
C/C(=N\OC(=O)Nc1ccc(Cl)cc1)c1ccc(F)c(F)c1 | 17* | 6% | 22%[46.1 µM] | 54* | -29%[46.1 µM] | 8%
CCN(CC)c1ccc(NC(=O)CN2C(=O)CSc3ncccc32)c(C)c1 | 5 | 3.5µM* | . | 10 | . | ?
O=C(Nc1ccccc1C(=O)N/N=C/c1ccc(O)cc1)c1ccccc1 | 29* | 12% | . | 31 | . | -57%
Cn1nnnc1SCC(=O)Nc1ccc(Oc2ccc(Cl)cc2)cc1 | -4 | ? | 0% | -6 | -14% | .
